Inconclusive results are not listed. Values without a mark were called inactive. Activity calls are given as the source filed them. The call rests on the fitted dose curve; in most records, active means well fitted cell-killing curve with a large enough effect in the repeat runs; inconclusive means weak or mixed curves, or effect the other way; inactive means flat fitted curve, though single readings scatter.
Assay: qHTS assay to identify small molecule agonists of the estrogen receptor beta (ER-beta) signaling pathway - cell viability counter screen (AID 1259380); further: nearly all actives have a fitted effect of over 30% in size
Details: ER-beta-bla HEK293T viability, CellTiter-Glo luminescence, 16 h; series mostly up to 92.4 µM
Text: National Center for Advancing Translational Sciences [NCATS]
NIH Chemical Genomics Center [NCGC]
U.S. Environmental Protection Agency [EPA]
National Institutes of Environmental Health Sciences [NIEHS]
National Toxicology Program [NTP]
U.S. Food and Drug Administration [FDA]
Estrogen receptor (ER), a nuclear hormone receptor, plays an important role in development, metabolic homeostasis and reproduction. Two subtypes of ER, ER-alpha and ER-beta, have similar expression patterns with some uniqueness in both types. Endocrine disrupting chemicals (EDCs) and their interactions with steroid hormone receptors like ER causes disruption of normal endocrine function. To identify the compounds that activate ER signaling, an ER beta-UAS-bla GripTite cell line (Life Technologies, Madison, WI, USA) containing a beta-lactamase reporter gene under the control of an UAS response element was used to screen Tox21 10K compound library. The cytotoxicity of the Tox21 compound library against the ER-beta-bla cell line was tested in parallel by measuring the cell viability using CellTiter-Glo assay in the same wells.
Tox21 Assay Protocol Summary:
ER-beta-UAS-bla HEK293T cells were dispensed at 2,000 cells/5 uL of assay medium containing 2% charcoal stripped FBS per well into black wall/clear-bottom 1536-well plates using a Multidrop Combi (ThermoFisher Scientific, Waltham, MA) dispenser. After the assay plates were incubated at a 37C and 5% CO2 for 6 hr, 23 nL of compounds dissolved in DMSO, positive controls or DMSO only was transferred to the assay plate by a Pintool station (Kalypsys, San Diego, CA). The plates were incubated at 37C and 5% CO2 for 16 hr. Then 1 uL of LiveBLAzerTM B/G FRET substrate was added using a BioRAPTR FRD (Flying Reagent Dispenser, Aurora Discovery, San Diego, CA) and then the plates were incubated at room temperature for 2 hours, and fluorescence intensity was measured by an Envision plate reader (PerkinElmer, Shelton, CT). For cell viability readout that measures cytotoxicity, 4 uL/well of CellTiter-Glo reagent was added into the assay plates using a FRD. After 30 min incubation at room temperature, the luminescence intensity in the plates was measured using a ViewLux (PerkinElmer) plate reader.
On the % scale 0 is the no-effect control and ±100 the full control effect.

| SMILES | outcome | activity change, negative = cytotoxicity |
| --- | --- | --- |
| CC1(C)O[C@H]2CC(=O)OC[C@]23[C@H]2CC[C@@]4(C)[C@H](c5ccoc5)OC(=O)[C@H]5O[C@]54[C@]2(C)C(=O)C[C@@H]13 | inactive | – |
| Cc1ncc([N+](=O)[O-])n1CC(C)O (stereo not given) | inactive | – |
| Cn1nnc2c(C(N)=O)ncn2c1=O | inactive | – |
| C/C(=C1\CCOC(=O)S1)N(C=O)Cc1cnc(C)nc1N | inactive | – |
| c1ccc(-c2nn[nH]n2)cc1 | inactive | – |
| CC(O)CC(C)O (stereo not given) | inactive | – |
| C=CCCCCCCCC | inactive | – |
| CCCCC1CCC(O)CC1 (stereo not given) | inactive | – |
| c1ccc2c(CC3=NCCN3)cccc2c1 | inactive | – |
| [O]=[Mo](=[O])=[O] | – | 3.4% [at 19 µM] |
| CC(C)c1ccc(C=O)cc1 | inactive | – |
| O=Cc1ccccc1Cl | inactive | – |
| Cc1cc(C)c(C(=O)O)c(C)c1 | inactive | – |
| CC(=O)OCC(=O)Nc1cc(C#N)cc(NC(=O)COC(C)=O)c1Cl | inactive | – |
| COc1cc(/C=C/C(N)=O)cc(OC)c1OC | inactive | – |
| CCCCOCCOC(=O)COc1ccc(Cl)cc1Cl | inactive | – |
| CC1c2ccccc2CN1NC(=O)c1ccc(Cl)c(S(N)(=O)=O)c1 (stereo not given) | inactive | – |
| OC[C@@H](O)C(O)[C@@H](O)CO (stereo not given in full) | inactive | – |
| CC1=C(C(=O)O)N2C(=O)[C@@H](NC(=O)[C@H](N)C3=CCC=CC3)[C@H]2SC1 | inactive | – |
| CN(C)CC/C=C1/c2ccccc2COc2ccc(CC(=O)O)cc21 | inactive | – |

| SMILES | outcome | activity change, negative = cytotoxicity |
| --- | --- | --- |
| O=C[O][Al]([O]C=O)[O]C=O | inactive | – |
| CC(C)NCC(O)c1ccc2ccccc2c1 (stereo not given) | inactive | – |
| COC(=O)c1cccc(Cl)c1 | inactive | – |
| CCCCOC(=O)C(C)O (stereo not given) | inactive | – |
| CCCCCCCCCOC(=O)CCCCC(=O)OCCCCCCC | inactive | – |
| CCC/C=C(\C=O)CC | inactive | – |
| CC(=O)CCC1=C(C)CCCC1(C)C | inactive | – |
| O=C=NCC1CCCC(CN=C=O)C1 (stereo not given) | inactive | – |
| C=CCCCC | inactive | – |
| COC(C)(OC)OC | inactive | – |
| CCCCCC/C=C/C(=O)OC | inactive | – |
| O=C(O)c1cc2ccccc2nc1C(=O)O | inactive | – |
| CCCCCCCCCOC(=O)c1ccccc1C(=O)OCCCCCCCCC | inactive | – |
| CC1=NN(c2ccc(S(=O)(=O)O)cc2)C(=O)C1 | inactive | – |
| CC(=O)CC(=O)OC(C)(C)C | inactive | – |
| CCCC(=O)OC/C=C(\C)CCC=C(C)C | inactive | – |
| O=C1CCCCO1 | inactive | – |
| CC1CCc2c(N3CCC(O)CC3)c(F)cc3c(=O)c(C(=O)O)cn1c23 (stereo not given) | inactive | – |
| ONc1ccccc1 | inactive | – |
| C=CC(=O)OCC1CCCO1 (stereo not given) | inactive | – |
